B1: PHTF2, Q8N3S3 (peptide)
chain: LWEDLLHAAEAHSSAT
SIN3A 295-383, Q96ST3
Sequence of SIN3A 295-383, Q96ST3 (Q96ST3 295-383): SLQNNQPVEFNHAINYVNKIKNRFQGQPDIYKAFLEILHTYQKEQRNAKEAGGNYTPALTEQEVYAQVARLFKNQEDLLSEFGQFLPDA
  selected by phage display: confidence 2 (active)

B2: NFKB2, Q00653 (peptide)
chain: AGGDLAGLLEALSDMG
SIN3A 295-383, Q96ST3
  selected by phage display: confidence 2 (active)

B3: RRBP1, Q9P2E9 (peptide)
chain: IEALLEAGQARDAQDV
SIN3A 295-383, Q96ST3
  selected by phage display: confidence 2 (active)

B4: WWC2, Q6AWC2 (peptide)
chain: GDWLTMLREASDEIVA
SIN3A 295-383, Q96ST3
  selected by phage display: confidence 2 (active)

B5: ZMYM5, Q9UJ78 (peptide)
chain: DDDDVVFIESIQPPSI
SUMO1 1-101, P63165
Sequence of SUMO1 1-101, P63165 (P63165 whole entry): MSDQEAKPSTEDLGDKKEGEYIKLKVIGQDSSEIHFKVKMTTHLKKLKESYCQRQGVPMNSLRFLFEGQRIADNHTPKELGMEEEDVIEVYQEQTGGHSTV
  selected by phage display: confidence 3 (active)

B6: C18orf25, Q96B23 (peptide)
chain: SPAEVVDLTLDEDSRR
SUMO1 1-101, P63165
  selected by phage display: confidence 4 (active)

B7: PIAS3, Q9Y6X2 (peptide)
chain: VEVIDLTIESSSDEED
SUMO1 1-101, P63165
  selected by phage display: confidence 4 (active)

B8: RNF4, P78317 (peptide)
chain: DEIVDLTAESLEPVVV
SUMO1 1-101, P63165
  selected by phage display: confidence 2 (active)

B9: ZNF280D, Q6N043 (peptide)
chain: DDDEPIFVGEISSSKP
SUMO1 1-101, P63165
  selected by phage display: confidence 2 (active)

B10: SMARCAD1, Q9H4L7 (peptide)
chain: GIQYIDLSSDSEDVVS
SUMO1 1-101, P63165
  selected by phage display: confidence 4 (active)

B11: RNF111, Q6ZNA4 (peptide)
chain: AEVVDLTVDEDEPTVV
SUMO1 1-101, P63165
  selected by phage display: confidence 2 (active)

B12: TTF2, Q9UNY4 (peptide)
chain: EEEDDVVFVSSKPGSP
SUMO1 1-101, P63165
  selected by phage display: confidence 2 (active)

B13: PIAS4, Q8N2W9 (peptide)
chain: PGADVVDLTLDSSSSS
SUMO1 1-101, P63165
  selected by phage display: confidence 2 (active)

B14: CREB1, P16220 (peptide)
chain: ALENRVAVLENQNKTL
SUMO1 1-101, P63165
  selected by phage display: confidence 2 (active)

B15: FMO1, Q01740 (peptide)
chain: TTGGGWVISRIFDSGY
TLN1 309-401, Q9Y490
Sequence of TLN1 309-401, Q9Y490 (Q9Y490 309-401): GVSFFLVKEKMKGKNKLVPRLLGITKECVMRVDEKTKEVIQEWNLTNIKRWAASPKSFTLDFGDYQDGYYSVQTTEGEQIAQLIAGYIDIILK
  selected by phage display: confidence 4 (active)

B16: TPTE, P56180 (peptide)
chain: DLIFTDSKLYIPLEYR
TLN1 309-401, Q9Y490
  selected by phage display: confidence 4 (active)

B17: JMJD1C, Q15652 (peptide)
chain: GLYPIIWQYPNGTHAY
TLN1 309-401, Q9Y490
  selected by phage display: confidence 2 (active)

B18: ATP12A, P54707 (peptide)
chain: AHLWFDNQIFVADTSE
TLN1 309-401, Q9Y490
  selected by phage display: confidence 3 (active)

B19: NEMP2, A6NFY4 (peptide)
chain: EDLKWLWYENRIYVLG
TLN1 309-401, Q9Y490
  selected by phage display: confidence 2 (active)

B20: OR52W1, Q6IF63 (peptide)
chain: AVVWIDSTLHQPMFLL
TLN1 309-401, Q9Y490
  selected by phage display: confidence 2 (active)

B21: PRUNE2, Q8WUY3 (peptide)
chain: WTFSPLTETEMQITAV
TLN1 309-401, Q9Y490
  selected by phage display: confidence 2 (active)

B22: PSD4, Q8NDX1 (peptide)
chain: EEESMFFSNPLFLASP
TLN1 309-401, Q9Y490
  selected by phage display: confidence 2 (active)

B23: RSBN1, Q5VWQ0 (peptide)
chain: SQSDDGPIMWVRPGEQ
TLN1 309-401, Q9Y490
  selected by phage display: confidence 2 (active)

B24: RET, P07949 (peptide)
chain: ALPSTWIENKLYGMSD
TLN1 309-401, Q9Y490
  selected by phage display: confidence 4 (active)

B25: ARHGAP31, Q2M1Z3 (peptide)
chain: QWVTSPLHSPTLKDAH
TLN1 309-401, Q9Y490
  selected by phage display: confidence 4 (active)

B26: DTNBP1, Q96EV8 (peptide)
chain: LSTGYLQIAERREPIG
TNKS 174-649, O95271
Sequence of TNKS 174-649, O95271 (O95271 174-649): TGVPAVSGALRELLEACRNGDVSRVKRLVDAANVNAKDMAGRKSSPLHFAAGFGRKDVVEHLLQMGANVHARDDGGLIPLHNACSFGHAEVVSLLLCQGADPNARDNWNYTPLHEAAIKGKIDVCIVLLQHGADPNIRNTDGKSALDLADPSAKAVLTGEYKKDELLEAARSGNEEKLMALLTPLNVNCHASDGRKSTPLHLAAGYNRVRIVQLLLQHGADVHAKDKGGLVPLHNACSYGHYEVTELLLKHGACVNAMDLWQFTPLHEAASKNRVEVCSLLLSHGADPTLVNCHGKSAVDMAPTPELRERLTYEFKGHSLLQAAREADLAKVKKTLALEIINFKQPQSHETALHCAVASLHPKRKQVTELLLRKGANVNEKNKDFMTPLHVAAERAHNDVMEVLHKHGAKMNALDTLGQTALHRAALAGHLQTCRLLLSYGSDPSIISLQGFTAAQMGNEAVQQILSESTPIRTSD
  selected by phage display: confidence 4 (active)

B27: KIF26A, Q9ULI4 (peptide)
chain: DGVARTPPVGMSGQVA
TNKS 174-649, O95271
  selected by phage display: confidence 3 (active)

B28: SPNS1, Q9H2V7 (peptide)
chain: QGLLHEAGSTDDRIVV
TNKS 174-649, O95271
  selected by phage display: confidence 2 (active)

B29: INPP5K, Q9BT40 (peptide)
chain: PGSLREDPLGEAQPQI
TNKS 174-649, O95271
  selected by phage display: confidence 4 (active)

B30: STK36, Q9NRP7 (peptide)
chain: EERPEVLGQRSTDVVD
TNKS 174-649, O95271
  selected by phage display: confidence 2 (active)

B31: DSC3, Q14574 (peptide)
chain: DYVLTYNYEGRGSPAG
TNKS 174-649, O95271
  selected by phage display: confidence 2 (active)

B32: CCNH, P51946 (peptide)
chain: SPQFVGNLRESPLGQE
TNKS 174-649, O95271
  selected by phage display: confidence 2 (active)

B33: BAHCC1, Q9P281 (peptide)
chain: HGDGEVRQPPVGIAVA
TNKS 174-649, O95271
  selected by phage display: confidence 2 (active)

B34: CGN, Q9P2M7 (peptide)
chain: RGLVDGGEAVEARLRD
TNKS 174-649, O95271
  selected by phage display: confidence 3 (active)

B35: ENDOG, Q14249 (peptide)
chain: LFLPRTEADGKSYVKY
TNKS 174-649, O95271
  selected by phage display: confidence 4 (active)

B36: TXNDC15, Q96J42 (peptide)
chain: RTESIRWLIPGQEQEH
TNKS 174-649, O95271
  selected by phage display: confidence 3 (active)

B37: RUNDC1, Q96C34 (peptide)
chain: LPPAEAVRWAPVGAVA
TNKS 174-649, O95271
  selected by phage display: confidence 4 (active)

B38: CNGA3, Q16281 (peptide)
chain: SVLQPGIAMETRGLAD
TNKS 174-649, O95271
  selected by phage display: confidence 2 (active)

B39: THAP4, Q8WY91 (peptide)
chain: AQQALERTPGDGLATM
TNKS 174-649, O95271
  selected by phage display: confidence 3 (active)

B40: PAN3, Q58A45 (peptide)
chain: GGLDGPRLAIPGMDGG
TNKS 174-649, O95271
  selected by phage display: confidence 3 (active)

B41: HNRNPM, P52272 (peptide)
chain: QTIERMGSGVERMGPA
TNKS 174-649, O95271
  selected by phage display: confidence 3 (active)

B42: LENG9, Q96B70 (peptide)
chain: AQVLSQRLEAEGLSTL
TNKS 174-649, O95271
  selected by phage display: confidence 2 (active)

B43: GCC2, Q8IWJ2 (peptide)
chain: LDMHTVTREEGEGMET
TNKS 174-649, O95271
  selected by phage display: confidence 3 (active)

B44: WDR37, Q9Y2I8 (peptide)
chain: TLNERLAAEGQAIDGA
TNKS 174-649, O95271
  selected by phage display: confidence 3 (active)

B45: CRTC2, Q53ET0 (peptide)
chain: DELRMEPLGLEGLNML
TNKS 174-649, O95271
  selected by phage display: confidence 3 (active)

B46: SPTAN1, Q13813 (peptide)
chain: SLIERGAAAGSEDAVK
TNKS 174-649, O95271
  selected by phage display: confidence 2 (active)

B47: NAB2, Q15742 (peptide)
chain: GGGPDRLEPEMVRMVV
TNKS 174-649, O95271
  selected by phage display: confidence 2 (active)

B48: APOL2, Q9BQE5 (peptide)
chain: IGRISAEGGEQVERVV
TNKS 174-649, O95271
  selected by phage display: confidence 3 (active)

B49: HNRNPM, P52272 (peptide)
chain: SVERMGSGIERMGPLG
TNKS 174-649, O95271
  selected by phage display: confidence 4 (active)

B50: KIF26B, Q2KJY2 (peptide)
chain: RVVDGAEMALPGLATQ
TNKS 174-649, O95271
  selected by phage display: confidence 2 (active)

B51: FAM83H, Q6ZRV2 (peptide)
chain: QYVTREPPEGSLLDVD
TNKS 174-649, O95271
  selected by phage display: confidence 2 (active)

B52: DIP2A, Q14689 (peptide)
chain: EPWLDRVIQGSSTSSS
TNKS 174-649, O95271
  selected by phage display: confidence 3 (active)

B53: SLC35A5, Q9BS91 (peptide)
chain: ERSSGDGEELERLTKP
TNKS 174-649, O95271
  selected by phage display: confidence 3 (active)

B54: CACNA1S, Q13698 (peptide)
chain: REAPEGMASSLGALNL
TNKS 174-649, O95271
  selected by phage display: confidence 4 (active)

B55: BLZF1, Q9H2G9 (peptide)
chain: VTSSPIRGAGDGMETE
TNKS 174-649, O95271
  selected by phage display: confidence 2 (active)

B56: AKAP13, Q12802 (peptide)
chain: RQEALGAEHNSSALLP
TNKS 174-649, O95271
  selected by phage display: confidence 3 (active)

B57: PPFIA1, Q13136 (peptide)
chain: DIRGLAAGSAETLPAN
TNKS 174-649, O95271
  selected by phage display: confidence 2 (active)

B58: ERRFI1, Q9UJM3 (peptide)
chain: QERLIPLGHASKSAPM
TNKS 174-649, O95271
  selected by phage display: confidence 2 (active)

B59: HOXA13, P31271 (peptide)
chain: VPGLGGPGESRHEPLG
TNKS 174-649, O95271
  selected by phage display: confidence 2 (active)

B60: MTHFD1L, Q6UB35 (peptide)
chain: GGRTPAARDSIVREVI
TNKS 174-649, O95271
  selected by phage display: confidence 2 (active)

B61: FOXP4, Q8IVH2 (peptide)
chain: MMVESASETIRSAPSG
TNKS 174-649, O95271
  selected by phage display: confidence 3 (active)

B62: CSB-PGBD3, P0DP91 (peptide)
chain: YLSFRSVGDGLSTSAV
TNKS 174-649, O95271
  selected by phage display: confidence 3 (active)
